PubChem BioAssay AID1159580 (chemical genetic matrix, 2015)
The whole screen tested about 5,500 compounds, of which about 2,000 (36%) were called active. About 18% were inconclusive and are not listed. Cut-off read from the data, not from the text of the source: active = normalized growth mostly below about 0.91 (no sharp cut-off); inconclusive = no clear call, values can overlap the other calls; inactive = mostly above about 0.92. Some of the results follow.

Assay: chemical genetic growth profiling, strain panel (AID 1159580);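 note: tested at 20 µM; growth read once vehicle control cultures reached saturation at 30 °C; 1 = growth at the plate median or of vehicle wells; lower values mean less growth of the strain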
Settings: growth OD

Measured: normalized growth

COP(=S)(OC)SCn1nnc2ccccc2c1=O
inactive: S. cerevisiae deletion strains, locus YJR075W, strain HOC1, hits give low values 0.975 | S. cerevisiae deletion strains, locus YKL068W, hits give low values 0.995 | S. cerevisiae deletion strains, locus YKL085W, strain MDH1 (second series), hits give low values 0.985 | S. cerevisiae deletion strains, locus YKL085W, strain MDH1, hits give low values 0.985 | S. cerevisiae deletion strains, locus YKL160W, strain elf1, hits give low values 0.989 | S. cerevisiae deletion strains, locus YKL190W, strain CNB1, hits give low values 0.976 | S. cerevisiae deletion strains, locus YKR001C, strain vps1, hits give low values 0.969 | S. cerevisiae deletion strains, locus YKR026C, strain gcn3, hits give low values 1.01 | S. cerevisiae deletion strains, locus YKR091W, strain srl3, hits give low values 1.01 | S. cerevisiae deletion strains, locus YLL001W, strain dnm1, hits give low values 1.01 | S. cerevisiae deletion strains, locus YLL026W, hits give low values 0.999 | S. cerevisiae deletion strains, locus YLL041C, strain sdh2, hits give low values 1 | S. cerevisiae deletion strains, locus YLR027C, strain aat2, hits give low values 0.996 | S. cerevisiae deletion strains, locus YLR039C, strain RIC1, hits give low values 0.974 | S. cerevisiae deletion strains, locus YLR058C, strain SHM2, hits give low values 0.971 | S. cerevisiae deletion strains, locus YLR102C, strain apc9, hits give low values 0.98 | S. cerevisiae deletion strains, locus YLR113W, strain HOG1, hits give low values 1.01 | S. cerevisiae deletion strains, locus YLR221C, strain rsa3, hits give low values 0.971 | S. cerevisiae deletion strains, locus YLR258W, strain gsy2, hits give low values 1 | S. cerevisiae deletion strains, locus YLR262C, strain YPT6 (second series), hits give low values 0.96 | S. cerevisiae deletion strains, locus YLR262C, strain YPT6, hits give low values 0.941 | S. cerevisiae deletion strains, locus YLR268W, strain sec22, hits give low values 0.963 | S. cerevisiae deletion strains, locus YLR320W, strain mms22, hits give low values 1 | S. cerevisiae deletion strains, locus YLR330W, strain CHS5, hits give low values 0.981 | S. cerevisiae deletion strains, locus YLR342W, strain FKS1 (second series), hits give low values 0.921 | S. cerevisiae deletion strains, locus YLR342W, strain FKS1, hits give low values 0.986 | S. cerevisiae deletion strains, locus YLR357W, strain rsc2, hits give low values 0.885 | S. cerevisiae deletion strains, locus YLR370C, strain arc18, hits give low values 1.02 | S. cerevisiae deletion strains, locus YLR371W, strain rom2, hits give low values 0.98 | S. cerevisiae deletion strains, locus YLR384C, strain iki3, hits give low values 0.993 | S. cerevisiae deletion strains, locus YLR418C, strain cdc73, hits give low values 0.985 | S. cerevisiae deletion strains, locus YML016C, strain PPZ1, hits give low values 0.981 | S. cerevisiae deletion strains, locus YML032C, strain rad52, hits give low values 0.977 | S. cerevisiae deletion strains, locus YML120C, strain ndi1, hits give low values 1.01 | S. cerevisiae deletion strains, locus YML124C, strain tub3, hits give low values 0.999 | S. cerevisiae deletion strains, locus YMR058W, strain fet3, hits give low values 0.974 | S. cerevisiae deletion strains, locus YMR078C, strain ctf18, hits give low values 0.981 | S. cerevisiae deletion strains, locus YMR125W, strain sto1, hits give low values 1.01 | S. cerevisiae deletion strains, locus YMR129W, hits give low values 1.01 | S. cerevisiae deletion strains, locus YMR205C, strain PFK2, hits give low values 1.03 | S. cerevisiae deletion strains, locus YMR223W, strain ubp8, hits give low values 0.962 | S. cerevisiae deletion strains, locus YMR231W, strain pep5, hits give low values 0.969 | S. cerevisiae deletion strains, locus YMR263W, strain SAP30, hits give low values 0.95 | S. cerevisiae deletion strains, locus YMR307W, strain GAS1, hits give low values 0.993 | S. cerevisiae deletion strains, locus YNL067W, strain RPL9B, hits give low values 0.941 | S. cerevisiae deletion strains, locus YNL071W, strain lat1, hits give low values 0.98 | S. cerevisiae deletion strains, locus YNL128W, strain TEP1, hits give low values 0.954 | S. cerevisiae deletion strains, locus YNL153C, strain GIM3, hits give low values 0.974 | S. cerevisiae deletion strains, locus YNL183C, strain NPR1, hits give low values 0.891 | S. cerevisiae deletion strains, locus YNL209W, strain ssb2, hits give low values 1.01 | S. cerevisiae deletion strains, locus YNL233W, strain BNI4, hits give low values 0.975 | S. cerevisiae deletion strains, locus YNL248C, strain rpa49, hits give low values 0.951 | S. cerevisiae deletion strains, locus YNL250W, strain rad50, hits give low values 0.978 | S. cerevisiae deletion strains, locus YNL271C, strain bni1, hits give low values 0.977 | S. cerevisiae deletion strains, locus YNL298W, strain CLA4, hits give low values 0.959 | S. cerevisiae deletion strains, locus YNL307C, strain MCK1, hits give low values 0.995 | S. cerevisiae deletion strains, locus YNL322C, strain KRE1 (second series), hits give low values 1 | S. cerevisiae deletion strains, locus YNL322C, strain KRE1, hits give low values 0.979 | S. cerevisiae deletion strains, locus YNR049C, strain mso1, hits give low values 1.01 | S. cerevisiae deletion strains, locus YNR052C, strain pop2, hits give low values 0.99 | S. cerevisiae deletion strains, locus YOL006C, strain TOP1, hits give low values 0.829 | S. cerevisiae deletion strains, locus YOL012C, strain htz1 1.5 | S. cerevisiae deletion strains, locus YOL147C, strain pex11, hits give low values 0.99 | S. cerevisiae deletion strains, locus YOR001W, strain rrp6, hits give low values 0.973 | S. cerevisiae deletion strains, locus YOR061W, strain CKA2, hits give low values 0.955 | S. cerevisiae deletion strains, locus YOR069W, strain VPS5, hits give low values 0.992 | S. cerevisiae deletion strains, locus YOR070C, strain gyp1, hits give low values 0.986 | S. cerevisiae deletion strains, locus YOR080W, strain dia2, hits give low values 0.998 | S. cerevisiae deletion strains, locus YOR083W, strain WHI5, hits give low values 0.976 | S. cerevisiae deletion strains, locus YOR106W, strain vam3, hits give low values 0.918 | S. cerevisiae deletion strains, locus YOR136W, strain idh2, hits give low values 1.01 | S. cerevisiae deletion strains, locus YOR144C, strain elg1, hits give low values 0.988 | S. cerevisiae deletion strains, locus YOR184W, strain ser1, hits give low values 0.951 | S. cerevisiae deletion strains, locus YOR231W, strain MKK1, hits give low values 0.985 | S. cerevisiae deletion strains, locus YOR265W, strain rbl2, hits give low values 1 | S. cerevisiae deletion strains, locus YOR270C, strain vph1, hits give low values 0.858 | S. cerevisiae deletion strains, locus YOR290C, strain snf2, hits give low values 0.976 | S. cerevisiae deletion strains, locus YOR316C, strain cot1, hits give low values 0.971 | S. cerevisiae deletion strains, locus YPL051W, strain arl3, hits give low values 0.973 | S. cerevisiae deletion strains, locus YPL055C, strain LGE1, hits give low values 0.951 | S. cerevisiae deletion strains, locus YPL078C, strain atp4, hits give low values 0.992 | S. cerevisiae deletion strains, locus YPL106C, strain sse1, hits give low values 1.02 | S. cerevisiae deletion strains, locus YPL240C, strain hsp82, hits give low values 1.01 | S. cerevisiae deletion strains, locus YPL241C, strain CIN2, hits give low values 0.978 | S. cerevisiae deletion strains, locus YPL256C, strain CLN2, hits give low values 1 | S. cerevisiae deletion strains, locus YPR119W, strain clb2, hits give low values 0.994 | S. cerevisiae deletion strains, locus YPR141C, strain kar3, hits give low values 0.969 | S. cerevisiae deletion strains, locus YPR163C, strain tif3, hits give low values 0.99 | S. cerevisiae deletion strains, locus YPR167C, strain met16, hits give low values 0.981 | S. cerevisiae deletion strains, strain wtn01, hits give low values 0.981 | S. cerevisiae strains, strain wild type, hits give low values 0.977
active: S. cerevisiae deletion strains, locus YKL009W, strain mrt4, hits give low values 0.866
